Source: PubChem (National Center for Advancing Translational Sciences (NCATS))
KB-3-1 tox: KB-3-1 parental cell cytotoxicity; KB-3-1 viability, CellTiter-Glo ATP luminescence, 72 h; Potency, µM (highest dose often 46.1 µM), hits mostly cytotoxic; 1.4% of 400,000 active; AID 1347075; also: % is scaled to controls: 0 for no effect and ±100 for the full control effect; nearly all actives have a fitted effect of over 60% in size
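Using CellTiter-Glo luminescence, growth of non-resistant KB-3-1 adenocarcinoma cells is assessed 72 h after pin-tool compound addition at 37 °C. Normalized responses across the concentration series yield fitted curves.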
RGS4 inhibitor: blocks human RGS4-accelerated GTP hydrolysis | 0.039% of 390,000 active | P49798 | Transcreener GDP fluorescence polarization, RGS4-accelerated GTP hydrolysis | Potency, µM (top dose mostly 114 µM), inactives show at the top dose activity change, negative = inhibition, actives largely listed as inhibitors; also: % is scaled to controls: 0 for no effect and ±100 for the full control effect; nearly all actives have a fitted effect of over 75% in size
Target sequence (P49798 whole entry, looked up): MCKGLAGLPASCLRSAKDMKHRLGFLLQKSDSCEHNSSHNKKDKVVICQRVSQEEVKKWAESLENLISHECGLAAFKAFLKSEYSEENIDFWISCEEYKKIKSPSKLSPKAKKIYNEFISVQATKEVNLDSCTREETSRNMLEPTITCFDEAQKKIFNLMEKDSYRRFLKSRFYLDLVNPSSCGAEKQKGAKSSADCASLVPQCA
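MLSMR compounds (23 nl, pin-transferred) preincubated 10 min at room temperature with a 500nM (2x) first reagent, then RGS4 at 900nM (2x) plus Transcreener GDP mix added; fluorescence polarization (620/688 nm) read before and after 90 min at 30 °C.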
SW480 rereplic: DNA re-replication induction in SW480 cells. SW480 DNA re-replication, Hoechst DNA content imaging, 48 h. Potency, µM (doses to about 46.1 µM), without a hit: at the highest dose re-replication activation, most hits filed as activators. 1.8% of 340,000 active. AID 624297; also: % of control where 0% means no effect; nearly all actives have a fitted effect of over 55% in size
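Image-based DNA-content assay: after two days of treatment, nuclei were labelled with the DNA dye Hoechst and imaged, and hits were compounds raising the count of nuclei showing high fluorescence intensity.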
MCF10A rereplic: DNA re-replication induction in MCF 10a cells; 2.9% of 350,000 active; Potency, µM (highest dose often 46.1 µM), without a hit: top-dose activity, positive = re-replication, most hits filed as activators; MCF 10A DNA re-replication, Hoechst nuclear intensity, 48 h; also: % of control where 0% means no effect; nearly all actives have a fitted effect of over 50% in size
TSG101-PTAP inh: blocks PTAP/TSG101 interaction to inhibit HIV-1 budding; Q99816; Fluorescence polarization, FITC-PTAP peptide / Tsg101 binding; Potency, µM (top dose mostly 115 µM), inactives show at the highest dose activity change, negative = inhibition, usual class: inhibitors; 340,000 tested, under 10 active; active = well fitted inhibition curve with a large enough effect in the main read-out, with a control signal flat, not every such curve was filed as active; inconclusive = small, poorly fitted or top-dose-only effect, or effect the other way, or a change in a side signal; inactive = no such curve, though single readings can be large or run the other way; also: % of control where 0% means no effect
Target sequence (Q99816 whole entry, looked up): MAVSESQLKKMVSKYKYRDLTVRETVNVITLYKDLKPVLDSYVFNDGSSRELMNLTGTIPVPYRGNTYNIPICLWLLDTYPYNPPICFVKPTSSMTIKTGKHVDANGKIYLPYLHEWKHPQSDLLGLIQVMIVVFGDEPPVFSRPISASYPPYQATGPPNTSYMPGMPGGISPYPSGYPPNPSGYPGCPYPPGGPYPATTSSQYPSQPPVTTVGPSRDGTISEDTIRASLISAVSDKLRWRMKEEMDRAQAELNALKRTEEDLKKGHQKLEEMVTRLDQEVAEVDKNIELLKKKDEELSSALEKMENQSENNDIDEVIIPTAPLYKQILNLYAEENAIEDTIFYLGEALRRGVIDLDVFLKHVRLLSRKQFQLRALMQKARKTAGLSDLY
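Fluorescence polarization binding of Tsg101 binding domain (10 uM final) to FITC-labeled PTAP peptide (50 nM final) in HEPES pH 7.5 buffer with NaCl, Tween 20, EDTA, TCEP. Compounds added before peptide; binding 20 min at RT.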
KB-V1 MDR tox: kills drug-selected multidrug resistant KB-V1 cells. AID 1347076. KB-V1 MDR cells viability, CellTiter-Glo, 72 h. 3.4% of 400,000 active. Potency, µM (top dose mostly 46.1 µM), most hits filed as cytotoxic; also: % is scaled to controls: 0 for no effect and ±100 for the full control effect; nearly all actives have a fitted effect of over 60% in size
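Cytotoxicity toward P-gp-expressing KB-V1 cells was determined as loss of CellTiter-Glo luminescence after 72 h at 37 degrees C. Compounds were tested in quantitative HTS format across a concentration range, with curves fitted to normalized data.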
Starred values were filed as active, the others as inactive; i = inactive; ? = inconclusive; · = no result shown. Sampled rows, rich in hits. Any-hit rate of the full collection: about 6.6%. Unless noted, calls follow the shape of the dose curve; as a rule, active = well fitted curve in the direction sought with a large enough effect; inconclusive = small, poorly fitted or top-dose-only effect, or another doubt; inactive = no such curve, though single readings can be large; an effect the other way counts as inactive or inconclusive. Potency is read from the fitted curve at half-maximal effect.

SMILES	KB-3-1 tox	RGS4 inhibitor	SW480 rereplic	MCF10A rereplic	TSG101-PTAP inh	KB-V1 MDR tox
COc1ccc(N2C(c3cc(OC)cc(OC)c3)=Cc3ccccc3C2CC(C)=O)cc1 (stereo not given)	23µM*	·	·	·	·	i
CN(C)c1ccc(/C=C/c2c3ccccc3cc[n+]2[O-])cc1	i	·	·	·	·	i
COc1ccccc1Cn1c(=S)[nH]c2cc(C(=O)N3CCCC(C)C3)ccc2c1=O (stereo not given)	21µM*	·	·	·	·	i
Cc1ccc2cc(CN(c3ccccc3)S(=O)(=O)c3ccccc3)c(=O)[nH]c2c1	i	7%	-18%	6%	-1%	i
N#Cc1ccc(NS(=O)(=O)c2ccc(-c3cnc(C4CC4)o3)cc2)cc1	i	4%	·	·	·	i
COc1cc(-c2cc3nc(NCCOc4ccccc4)ccn3n2)cc(OC)c1OC	?	·	·	·	·	16µM*
CCN(CC)C(=O)CSc1nc2cc3c(cc2c(=O)n1Cc1ccc(C(=O)NCCc2ccc(OC)c(OC)c2)cc1)OCO3	·	-19%	·	·	·	·
CCCNc1nc(-c2ccccc2)c(C(=O)OCC)cc1C#N	?	22%	16µM*	12µM*	-6%	i
CCOc1cc(N2CCOCC2)c(OCC)cc1NC(=O)c1cc(S(=O)(=O)N2CCOCC2)ccc1Cl	?	-21%	?	?	0%	?
COC(=O)c1cc2sc(Cl)cc2n1CC(=O)Nc1ccc(OC)c(OC)c1OC	i	1%	18%	26µM*	-4%	i
Cc1ccc(CCC(=O)Nc2cc(Cl)ccc2Cl)o1	i	-35%	7%	-2%	1%	i
COC(=O)c1cccc(S(=O)(=O)N2CCC(C)CC2)c1	i	10%	-3%	4%	-5%	21µM*
CCOC(=O)C(C(=O)Nc1ccccc1)C1CCCCC1 (stereo not given)	i	-16%	-3%	2%	-7%	i
CCC(CC)c1nnc(NC(=O)c2ccc(N3CCCC3=O)cc2)s1	i	16%	13%	-13%	-2%	i
CSc1ccc(CNC(=O)CN2C(=O)C3CCCCN3c3ccc(C(=O)N4CCCC4)cc32)cc1 (stereo not given)	i	8%	·	·	·	i
O=C(c1ccccc1)c1ccc(Oc2ccc([N+](=O)[O-])cc2[N+](=O)[O-])cc1	?	7%	3.3µM*	12µM*	-4%	?
Cc1ccc(CNC(=O)C2CCCN(c3nc4ccccc4n4cccc34)C2)cc1 (stereo not given)	·	8%	·	·	·	·
O=C(c1[nH]c(C(F)(F)F)nc1-c1ccccc1)N1CCN(c2cccc(C(F)(F)F)n2)CC1	5.2µM*	·	·	·	·	?
CN1CCN(C(=O)Cn2c(-c3cccs3)cc3cc(Cl)ccc32)CC1	i	26%	·	·	·	i
CNc1nc(-c2ccccc2)nnc1C(F)(F)F	i	-18%	2%	-1%	-1%	i
COc1ccccc1/C=C/C(=O)Nc1ccc2c(c1)CCC2	i	17%	-7%	12%	0%	i
CCOc1ccc(NC(=O)CC2C(=O)N(c3ccc(C)cc3)C(=O)N2Cc2ccc(OC)cc2)cc1 (stereo not given)	i	0%	·	·	·	i
NC(C(=O)O)C(O)c1ccc(O)c(O)c1 (stereo not given)	·	·	-6%	8%	·	·
O=C(Cc1ccc(F)cc1)N1CCN(c2ccc([N+](=O)[O-])cc2)CC1	i	-1%	2%	2%	-7%	i
O=[N+]([O-])c1ccccc1S(=O)(=O)NCc1ccccn1	i	·	·	·	·	i
SMILES	KB-3-1 tox	RGS4 inhibitor	SW480 rereplic	MCF10A rereplic	TSG101-PTAP inh	KB-V1 MDR tox
COc1ccc(-c2nc(CS(=O)(=O)CC(=O)NCCc3cc(OC)ccc3OC)c(C)o2)cc1	i	-6%	2%	8%	-1%	8.2µM*
CCOC(=O)c1[nH]c(C)c(CCC(=O)Nc2ccccc2OCC)c1C	i	11%	·	·	·	i
COc1ccccc1NC(=O)CCNS(=O)(=O)c1ccc2c(c1)CCCC(=O)N2	i	22%	·	·	·	i
CC(=O)c1ccc(NC(=O)c2ccc(COc3ccccc3[N+](=O)[O-])o2)cc1	?	?	1%	2%	0%	10µM*
C=CCc1cccc(/C=N/NC(=O)CCCNc2ccc(C)cc2)c1O	?	-8%	?	?	0%	23µM*
CCOC(=O)Nc1c(C(=O)OC)[nH]c2cc(OC)ccc12	21µM*	-10%	?	24%	-4%	23µM*
CC(C)(C)c1nc2ccccc2c2nnc(SCC(=O)NCc3ccco3)n12	i	21%	1%	-9%	·	5.2µM*
O=C(Nc1cc(S(=O)(=O)N2CCOCC2)ccc1N1CCOCC1)c1ccc([N+](=O)[O-])s1	?	-3%	?	?	-2%	?
O=S(=O)(c1cccc(-c2nc3ccccc3s2)c1)N1CCCC1	?	-15%	-3%	-2%	-6%	15µM*
CCN(CC)S(=O)(=O)c1ccc(C)c(NC(=O)/C=C/c2cccs2)c1	i	-3%	7%	12%	-3%	8.2µM*
CCN(c1ccccc1)S(=O)(=O)c1ccc(Cl)c(NC(=O)CSc2ncn[nH]2)c1	i	8%	2%	16%	-9%	23µM*
[O-][n+]1c(/C=C/c2ccccc2)ccc2ccccc21	?	-12%	18µM*	21µM*	-1%	i
COc1ccc(C2/C=C\CN(Cc3ccccc3)C(C)C(=O)N2Cc2ccc(F)cc2)cc1 (stereo not given)	·	-30%	·	·	·	·
Cc1ccc(S(=O)(=O)c2cc3ccccc3oc2=Nc2ccc3c(c2)OCO3)cc1	i	13%	0%	-2%	-2%	i
COc1cccc(/C=C/C(=O)Nc2ccc3nc(N4CCN(C)CC4)cc(C)c3c2)c1OC	i	-25%	·	·	·	i
CC1CC(NC(=O)c2c(O)nc3ccccn3c2=O)CC(C)(C)C1 (stereo not given)	i	-9%	-4%	-4%	-1%	21µM*
Cc1ccc(CNC(=O)C2c3ccccc3C(=O)N3CCc4ccccc4C23)o1 (stereo not given)	i	-31%	?	18µM*	-5%	i
CCOC(=O)c1c(C)[nH]c(C(=O)N/N=C/c2ccc(OC)c(OC)c2)c1C	?	16%	?	14%	-3%	i
CC(C)NC(=O)C1CCN(C(=O)c2cc3sccc3n2Cc2ccc(F)cc2)CC1	18µM*	3%	3%	-9%	3%	6.5µM*
CC1CCc2c(sc(NC(=O)c3ccccc3C(=O)O)c2C#N)C1 (stereo not given)	i	26%	?	4%	-5%	i
CCn1c(SCC(=O)Nc2c(C)cccc2C)nnc1-c1nonc1NC(C)=O	i	18%	·	·	·	i
COc1ccc(C(=O)CCNc2ccc3c(c2)OCCO3)cc1	i	-22%	?	23µM*	0%	i
Cc1c(C(=O)N(CCO)Cc2ccccc2)oc2c(F)cccc12	i	-3%	-66%	0.73µM*	-5%	i
